Assay results as given in the supplement of paper PMC6805474.

Assays:
[1] = test system: Schistosoma mansoni schistosomula (LE); experiment: XTT viability relative to DMSO control; higher = more viable (less active); settings: 72 h; 10 µM
Experimental: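 XTT/PMS was then added for a further 24 h (72 h total) and A450 was read. % viability = (sample - heat-killed control)/(DMSO control - heat-killed control) x 100, from duplicate wells in two independent experiments.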

[2] = test system: Schistosoma mansoni schistosomula (NMRI); experiment: phenotypic severity score (0-4); higher = more antischistosomal effect, active = 2 or more; settings: 10 µM
[3] = test system: Schistosoma mansoni schistosomula (Liberian); experiment: drug effect (1 - score/DMSO control score) (fraction); higher = more antischistosomal effect, active = 0.5 or more; extreme values may be limits of the assay; settings: 10 µM
Procedure, shortened: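 Schistosomula of the Liberian strain of Schistosoma mansoni were mechanically transformed from cercariae, pre-incubated for at least 12 h, and placed at 50 per well in flat-bottom 96-well plates with Medium 199 containing 5% FCS. Compounds were tested in duplicate at 10 µM at 37 °C and 5% CO2, alongside wells holding 0.1% DMSO. Parasites were scored visually at 10× after 24, 48 and 72 h on a quarter-point scale running from 3 (normal) to 0 (dead). Drug effect came from the mean test-well score relative to the mean DMSO-well score, with negative values set to zero and plates accepted only when the DMSO wells averaged at least 2.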
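For phenotypic severity score (0-4) in this document: visual microscopic scoring of shape, motility and density changes versus 0.5% DMSO solvent controls, one point per descriptor, degeneracy or death scored 4, mean of duplicate wells.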

O=C(NCc1ccoc1)N1CCN(Cc2ccc3c(c2)OCO3)CC1
inactive: phenotypic severity score ([2]; 24 h) 0 | phenotypic severity score ([2]; 48 h) 0 | phenotypic severity score ([2]; 72 h) 0 | drug effect ([3]; 24 h) 0.136 | drug effect ([3]; 48 h) 0.2 | drug effect ([3]; 72 h) 0.182
76.2%: XTT viability [1]

O=C(Nc1ccnc(-c2cccnc2)n1)c1cc(C(F)(F)F)cc(C(F)(F)F)c1
inactive: phenotypic severity score ([2]; 24 h) 0 | phenotypic severity score ([2]; 48 h) 0 | phenotypic severity score ([2]; 72 h) 0 | drug effect ([3]; 24 h) 0.1 | drug effect ([3]; 48 h) 0.0811 | drug effect ([3]; 72 h) 0.111
91%: XTT viability [1]

O=C(Nc1ccccc1)c1ccc(-c2cc3ccncc3cc2OC2CCNCC2)s1
inactive: phenotypic severity score ([2]; 24 h) 0 | phenotypic severity score ([2]; 48 h) 0 | phenotypic severity score ([2]; 72 h) 0 | drug effect ([3]; 24 h) 0.15 | drug effect ([3]; 48 h) 0.459 | drug effect ([3]; 72 h) 0.455
-18.1%: XTT viability [1]

CN1CCC(c2cc(-c3ccncc3)c(-c3ccc(F)cc3)[nH]2)CC1
94.6%: XTT viability [1]
inactive: phenotypic severity score ([2]; 24 h) 0 | phenotypic severity score ([2]; 48 h) 0 | phenotypic severity score ([2]; 72 h) 0 | drug effect ([3]; 24 h) < 0 | drug effect ([3]; 48 h) 0.0556 | drug effect ([3]; 72 h) 0.111

CC(C)NCC(=O)Nc1cccc(C(=O)Nc2cccc(C(F)(F)F)c2)c1
inactive: phenotypic severity score ([2]; 24 h) 0 | phenotypic severity score ([2]; 48 h) 0 | phenotypic severity score ([2]; 72 h) 0 | drug effect ([3]; 24 h) 0.2 | drug effect ([3]; 48 h) 0.167 | drug effect ([3]; 72 h) 0.375
86.7%: XTT viability [1]

Cc1ccc2[nH]c3c(NCCN(C)C)ncnc3c2c1
inactive: phenotypic severity score ([2]; 24 h) 1 | phenotypic severity score ([2]; 48 h) 0 | phenotypic severity score ([2]; 72 h) 1 | drug effect ([3]; 24 h) 0.25 | drug effect ([3]; 48 h) 0.222 | drug effect ([3]; 72 h) 0.333
72.5%: XTT viability [1]

Cc1cc(C(=O)Nc2ccc(-c3ccccc3)cc2)no1
inactive: phenotypic severity score ([2]; 24 h) 0 | phenotypic severity score ([2]; 48 h) 0 | phenotypic severity score ([2]; 72 h) 0 | drug effect ([3]; 24 h) 0.1 | drug effect ([3]; 48 h) 0.0811 | drug effect ([3]; 72 h) 0.111
90.7%: XTT viability [1]

O=C(Nc1nnc(-c2ccc(Cl)s2)o1)c1ccc(Cl)s1
-3.4%: XTT viability [1]
inactive: drug effect ([3]; 24 h) < 0 | drug effect ([3]; 48 h) < 0 | drug effect ([3]; 72 h) < 0
active: phenotypic severity score ([2]; 24 h) 2 | phenotypic severity score ([2]; 48 h) 4 | phenotypic severity score ([2]; 72 h) 4

CC(Oc1ccccc1)C(=O)Nc1nc(-c2ccccn2)cs1 (stereo not given)
59.4%: XTT viability [1]
inactive: phenotypic severity score ([2]; 48 h) 0 | drug effect ([3]; 24 h) 0.297
active: phenotypic severity score ([2]; 24 h) 2 | phenotypic severity score ([2]; 72 h) 4 | drug effect ([3]; 48 h) 0.5 | drug effect ([3]; 72 h) 0.625

CC(=O)N1CCc2cc3nc(C)cc(C)c3cc21
112%: XTT viability [1]
inactive: phenotypic severity score ([2]; 24 h) 0 | phenotypic severity score ([2]; 48 h) 0 | phenotypic severity score ([2]; 72 h) 0 | drug effect ([3]; 24 h) 0.2 | drug effect ([3]; 48 h) 0.111 | drug effect ([3]; 72 h) 0.0625

Nc1cccnc1Nc1ccc(Cl)cc1
157%: XTT viability [1]
inactive: phenotypic severity score ([2]; 24 h) 0 | phenotypic severity score ([2]; 48 h) 0 | phenotypic severity score ([2]; 72 h) 0 | drug effect ([3]; 24 h) 0.15 | drug effect ([3]; 48 h) 0.278 | drug effect ([3]; 72 h) 0.375

Cc1ccc(NC(=O)c2cc(S(=O)(=O)NC(C)(C)C)ccc2C)nc1
90.2%: XTT viability [1]
inactive: phenotypic severity score ([2]; 24 h) 0 | phenotypic severity score ([2]; 48 h) 0 | phenotypic severity score ([2]; 72 h) 0 | drug effect ([3]; 24 h) 0.2 | drug effect ([3]; 48 h) 0.222 | drug effect ([3]; 72 h) 0.375

COc1cccc(-n2nnnc2S(=O)(=O)Cc2ccccc2)c1
-7.15%: XTT viability [1]
active: phenotypic severity score ([2]; 24 h) 4 | phenotypic severity score ([2]; 48 h) 4 | phenotypic severity score ([2]; 72 h) 4 | drug effect ([3]; 24 h) 1 | drug effect ([3]; 48 h) 1 | drug effect ([3]; 72 h) 1

Cc1nc(-c2cccc(NCc3ccccc3)c2)[nH]c1C
inactive: phenotypic severity score ([2]; 24 h) 0 | phenotypic severity score ([2]; 48 h) 0 | phenotypic severity score ([2]; 72 h) 0 | drug effect ([3]; 24 h) 0.1 | drug effect ([3]; 48 h) 0.111 | drug effect ([3]; 72 h) 0.25
104%: XTT viability [1]

CCN(CC)C(=O)N1CCN(C)CC1
inactive: phenotypic severity score ([2]; 24 h) 0 | phenotypic severity score ([2]; 48 h) 0 | phenotypic severity score ([2]; 72 h) 0 | drug effect ([3]; 24 h) 0.15 | drug effect ([3]; 48 h) 0.222 | drug effect ([3]; 72 h) 0.375
95.5%: XTT viability [1]

Nc1ncnc2c1c(-c1cnc3ccccc3c1)nn2CC1CCNCC1
inactive: phenotypic severity score ([2]; 24 h) 0 | phenotypic severity score ([2]; 48 h) 0 | phenotypic severity score ([2]; 72 h) 0 | drug effect ([3]; 24 h) 0.2 | drug effect ([3]; 48 h) 0.278
active: drug effect ([3]; 72 h) 0.5
169%: XTT viability [1]

CC(C)(C)c1cc(C(=O)Nc2cccnc2)cc(C(=O)Nc2cccnc2)c1
inactive: phenotypic severity score ([2]; 24 h) 0 | phenotypic severity score ([2]; 48 h) 0 | phenotypic severity score ([2]; 72 h) 0 | drug effect ([3]; 24 h) < 0 | drug effect ([3]; 48 h) 0.0811 | drug effect ([3]; 72 h) 0.0556
79.8%: XTT viability [1]

CCc1ccc([C@@H]2C[C@H](C(F)(F)F)n3ncc(C(=O)NCc4ccc(OC)cc4)c3N2)cc1
99.5%: XTT viability [1]
inactive: phenotypic severity score ([2]; 24 h) 1 | phenotypic severity score ([2]; 48 h) 1 | phenotypic severity score ([2]; 72 h) 0 | drug effect ([3]; 24 h) 0.1 | drug effect ([3]; 48 h) 0.111 | drug effect ([3]; 72 h) 0.0556

O=C1[C@@H](Oc2ccccc2)[C@@H](c2ccc(Cl)cc2)N1CCn1cnc2c(NCc3ccccc3)ncnc21
inactive: drug effect ([3]; 24 h) 0.136 | drug effect ([3]; 48 h) 0.1 | drug effect ([3]; 72 h) 0.158
active: phenotypic severity score ([2]; 24 h) 3 | phenotypic severity score ([2]; 48 h) 4 | phenotypic severity score ([2]; 72 h) 4
68.1%: XTT viability [1]

CN1CCN(S(=O)(=O)c2ccc(-c3ccc4c(Nc5ncc(Cl)cn5)ccnc4c3)cc2)CC1
active: phenotypic severity score ([2]; 24 h) 2 | phenotypic severity score ([2]; 48 h) 4 | phenotypic severity score ([2]; 72 h) 4 | drug effect ([3]; 24 h) 0.6 | drug effect ([3]; 48 h) 0.611 | drug effect ([3]; 72 h) 0.625
32.4%: XTT viability [1]
